The panel holds about 83,000 compounds, 20% with a hit somewhere; the sample as a whole holds those more often.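 Percent growth is the endpoint: 0 to 100 indicates growth inhibition (40 means 60% inhibition), 0 means no net growth, and negative values indicate cell death.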 A number with no mark means an inactive call. Active and inactive are the calls of the source. How the source made its calls: active means growth percent below 10; inactive means the rest.

Holding throughout (test): NCI-60 one-dose screen, 48 h (100 = growth as untreated, 0 = no growth, -100 = all killed)
One assay deals with SK-MEL-2 melanoma. Conditions: 10 µM unless noted.
The subject of the next assay is EKVX NSCLC. The settings on record: 10 µM unless noted.
Another assay has as its system SN12C renal. The settings on record: 10 µM unless noted.
In a further assay the test system is UO-31 renal. Conditions: 10 µM unless noted.
The test system of a further assay is TK-10 renal. Conditions: 10 µM unless noted.
Another assay relates to ACHN renal. The settings on record: 10 µM unless noted.
The test system of another assay is CAKI-1 renal. Conditions: 10 µM.
Another assay has as its system A498 renal. The settings on record: 10 µM unless noted.
The test system of the next assay is CCRF-CEM leukemia. Conditions: 10 µM unless noted.
The test system of another assay is MOLT-4 leukemia. The settings on record: 10 µM unless noted.
The next assay deals with SR leukemia. Conditions: 10 µM unless noted.
In a further assay the test system is RPMI-8226 leukemia. Conditions: 10 µM unless noted.
The subject of a further assay is OVCAR-8 ovarian. Conditions: 10 µM unless noted.
For a further assay, the system named is OVCAR-5 ovarian. Conditions: 10 µM unless noted.
For another assay, the system named is OVCAR-4 ovarian. The settings on record: 10 µM unless noted.
The subject of the next assay is SK-OV-3 ovarian. The settings on record: 10 µM unless noted.
Another assay has as its system IGROV1 ovarian. Conditions: 10 µM unless noted.
The test system of the next assay is HS 578T breast. The settings on record: 10 µM unless noted.
The subject of a further assay is NCI/ADR-RES ovarian. Conditions: 10 µM unless noted.

For `Clc1ccc(-c2nc3ccc(/C(=N\N=C\c4ccccc4)c4ccccc4)cc3[nH]2)cc1`, the growth in the assay with SK-MEL-2 melanoma was 96.1%; in the assay with EKVX NSCLC, 93.4%; with SN12C renal it was 93.4%; in the assay on UO-31 renal, 83.3%; with TK-10 renal, 95.9%; in the assay with ACHN renal it was 92.1%. Further, the growth was 77.2% in the assay with CAKI-1 renal; 65.7% with A498 renal; 71% with CCRF-CEM leukemia; 59.3% in the assay with MOLT-4 leukemia; 72.9% in the assay with SR leukemia; 54.6% in the assay with RPMI-8226 leukemia. For the same compound, the growth with OVCAR-8 ovarian was 85.6%; in the assay with OVCAR-5 ovarian, 85.6%; in the assay with OVCAR-4 ovarian, 77.8%; in the assay with SK-OV-3 ovarian it was 90.7%; in the assay on IGROV1 ovarian it was 104%; in the assay on HS 578T breast, 99.9%. In the assay with NCI/ADR-RES ovarian, the growth was 87.8%.

As for `C/C=C/C=C1\C[C@H]2CO[C@H](O2)C1=O`, the growth is 100% in the assay with SK-MEL-2 melanoma; 103% in the assay on EKVX NSCLC; 100% in the assay with SN12C renal; 88.2% in the assay with UO-31 renal; 108% in the assay with TK-10 renal; 103% in the assay with ACHN renal. Further, the growth in the assay with CAKI-1 renal was 98%; with A498 renal, 103%; in the assay with CCRF-CEM leukemia, 78.9%; with MOLT-4 leukemia it was 90.4%; in the assay with SR leukemia, 53.1%; in the assay with RPMI-8226 leukemia it was 95.4%. The growth was 99.7% in the assay with OVCAR-8 ovarian; 103% in the assay with OVCAR-5 ovarian; 101% in the assay with OVCAR-4 ovarian; 103% in the assay on SK-OV-3 ovarian; 97.7% in the assay on IGROV1 ovarian; 107% in the assay with HS 578T breast. The growth in the assay on NCI/ADR-RES ovarian is 98.1%.

With `O=C(N/N=C\c1ccc(Cl)cc1)c1ccc2nc(-c3ccc(Br)cc3)[nH]c2c1`, the growth is 82.7% in the assay with SK-MEL-2 melanoma; 0.288% (active) in the assay with EKVX NSCLC; -14.6% (active) in the assay on SN12C renal; 15.9% in the assay with UO-31 renal; -26.8% (active) with TK-10 renal; -12.6% (active) in the assay with ACHN renal. In addition, the growth with CAKI-1 renal was -17.8% (active); with A498 renal it was 65.4%; in the assay with CCRF-CEM leukemia, 26.3%; in the assay on MOLT-4 leukemia, 11.6%; in the assay with SR leukemia, -8.2% (active); with RPMI-8226 leukemia, -8.35% (active). Moreover, the growth with OVCAR-8 ovarian was -14.4% (active); in the assay with OVCAR-5 ovarian it was 36.8%; with OVCAR-4 ovarian it was -44.1% (active); in the assay on SK-OV-3 ovarian, 79.1%; in the assay on IGROV1 ovarian, -43.6% (active); in the assay on HS 578T breast it was 15.6%. The growth in the assay on NCI/ADR-RES ovarian was 35.7%.

On to `C#C[C@]1(O)CC[C@H]2[C@@H]3CC=C4c5sc(Nc6nc(C)cc(OC)n6)nc5CC[C@]4(C)[C@H]3CC[C@@]21C`, for which the growth is 58.2% in the assay on SK-MEL-2 melanoma; 41.8% with EKVX NSCLC; 73% in the assay on SN12C renal; -1.87% (active) with UO-31 renal; 121% with TK-10 renal; 49.2% with ACHN renal. Besides, the growth with CAKI-1 renal is 19.2%; with A498 renal, 18.7%; with CCRF-CEM leukemia, 12.7%; with MOLT-4 leukemia, 7.93% (active); in the assay on SR leukemia, 12.4%; in the assay with RPMI-8226 leukemia, -0.189% (active). Also, the growth in the assay with OVCAR-8 ovarian was 73.3%; with OVCAR-5 ovarian it was 78.8%; in the assay with OVCAR-4 ovarian, 88.4%; in the assay with SK-OV-3 ovarian, 47.5%; in the assay with IGROV1 ovarian it was 66%; in the assay on HS 578T breast it was -6.82% (active). Also, the growth in the assay on NCI/ADR-RES ovarian is 62.7%.

For `Cc1cnc2nc(NN)[nH]n12`, the growth was 102% in the assay with SK-MEL-2 melanoma; 98.5% with EKVX NSCLC; 98.6% with SN12C renal; 81.3% with UO-31 renal; 105% with TK-10 renal; 98.4% in the assay on ACHN renal. In addition, the growth in the assay with CAKI-1 renal was 86.2%; in the assay with A498 renal, 111%; in the assay on CCRF-CEM leukemia, 102%; in the assay on MOLT-4 leukemia, 102%; with SR leukemia, 101%; in the assay with RPMI-8226 leukemia it was 104%. For the same compound, the growth in the assay with OVCAR-8 ovarian is 98%; in the assay on OVCAR-5 ovarian, 101%; with OVCAR-4 ovarian, 104%; with SK-OV-3 ovarian it was 102%; in the assay on IGROV1 ovarian it was 97.6%; in the assay on HS 578T breast, 107%. In addition, the growth in the assay on NCI/ADR-RES ovarian was 104%.

Take `Cn1cc2c(c1)-c1c(sc3nc(-c4ccc(NC(=O)Nc5cc(C(C)(C)C)on5)cc4)cn13)CC2`: the growth is 65.5% in the assay on SK-MEL-2 melanoma; 60.2% in the assay on EKVX NSCLC; 59.9% in the assay on SN12C renal; 18.2% with UO-31 renal; 95.4% in the assay with TK-10 renal; 42.1% with ACHN renal. Further, the growth is 28.1% with CAKI-1 renal; 32.1% with A498 renal; 28.2% with CCRF-CEM leukemia; 12% in the assay with MOLT-4 leukemia; 9.8% (active) with SR leukemia; -7.75% (active) in the assay on RPMI-8226 leukemia. In addition, the growth in the assay with OVCAR-8 ovarian was 53.8%; with OVCAR-5 ovarian, 74.8%; with OVCAR-4 ovarian it was 57.7%; with SK-OV-3 ovarian, 49.3%; in the assay on IGROV1 ovarian, 66.7%; in the assay on HS 578T breast it was -0.139% (active). Further, the growth with NCI/ADR-RES ovarian is 52.8%.

`COc1ccc(Cn2cc3c(c2-c2ccccc2)CCCc2cnoc2-3)cc1[N+](=O)[O-]`: the growth in the assay with SK-MEL-2 melanoma is 60.4%; in the assay on EKVX NSCLC, 78.9%; in the assay with SN12C renal it was 82.2%; in the assay with UO-31 renal, 55.5%; in the assay on TK-10 renal it was 109%; in the assay with ACHN renal, 87.1%. In addition, the growth was 50.5% with CAKI-1 renal; 66.8% with A498 renal; 52.6% in the assay on CCRF-CEM leukemia; 47% in the assay with MOLT-4 leukemia; 32.6% with SR leukemia; 59% in the assay with RPMI-8226 leukemia. Also, the growth with OVCAR-8 ovarian is 80.2%; in the assay with OVCAR-5 ovarian it was 93.4%; with OVCAR-4 ovarian, 68.8%; with SK-OV-3 ovarian it was 74.8%; in the assay on IGROV1 ovarian it was 64%; with HS 578T breast, 64.3%. For the same compound, in the assay with NCI/ADR-RES ovarian, the growth was 42.5%.

On to `CC(=O)Nc1ccc(C)c(Nc2cc(-c3ccc(-n4cccn4)cc3)[nH]n2)c1`, for which the growth in the assay with SK-MEL-2 melanoma is 3.79% (active); in the assay with EKVX NSCLC, 74.7%; in the assay on SN12C renal, 60.9%; in the assay with UO-31 renal, 60.6%; in the assay on TK-10 renal it was 89.6%; with ACHN renal it was 65.8%. Besides, the growth is 47.2% in the assay with CAKI-1 renal; 27.3% with A498 renal; 26.1% with CCRF-CEM leukemia; 47.8% in the assay with MOLT-4 leukemia; 19.2% in the assay on SR leukemia; 50.3% with RPMI-8226 leukemia. Besides, the growth is 80% in the assay on OVCAR-8 ovarian; 93.3% in the assay with OVCAR-5 ovarian; 82.1% in the assay with OVCAR-4 ovarian; 59.3% in the assay with SK-OV-3 ovarian; 47.6% in the assay on IGROV1 ovarian; 42.3% in the assay with HS 578T breast. Besides, in the assay with NCI/ADR-RES ovarian, the growth was 87.7%.

Source of the values: PubChem BioAssay (NCI).
